Measured values as given in PubChem BioAssay AID493231 (Broad Institute, 2011).
Entries with a potency or affinity are not part of this list. Active and inactive are the calls of the source. No rule for the calls is given here.

Molecular target: Acyl-homoserine lactone acylase PvdQ (Pseudomonas aeruginosa (strain ATCC 15692 / DSM 22644 / CIP 104116 / JCM 14847 / LMG 12228 / 1C / PRS 101 / PAO1)) (UniProt Q9I194)
Test: PvdQ acylase enzyme activity blockers – biochemical, fluorescence, plate reader and imaging, cherry-picks, dose response (AID 493231);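 also: 0% = neutral control wells and -100% = reference inhibitor wells; more negative values mean stronger inhibition of the acylase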
Conditions: purified PvdQ acylase, fluorogenic substrate; series mostly up to 10 µM; activity change, negative = inhibition: at the top concentration

Chain of Acyl-homoserine lactone acylase PvdQ (Pseudomonas aeruginosa (strain ATCC 15692 / DSM 22644 / CIP 104116 / JCM 14847 / LMG 12228 / 1C / PRS 101 / PAO1)) (Q9I194 whole entry, looked up): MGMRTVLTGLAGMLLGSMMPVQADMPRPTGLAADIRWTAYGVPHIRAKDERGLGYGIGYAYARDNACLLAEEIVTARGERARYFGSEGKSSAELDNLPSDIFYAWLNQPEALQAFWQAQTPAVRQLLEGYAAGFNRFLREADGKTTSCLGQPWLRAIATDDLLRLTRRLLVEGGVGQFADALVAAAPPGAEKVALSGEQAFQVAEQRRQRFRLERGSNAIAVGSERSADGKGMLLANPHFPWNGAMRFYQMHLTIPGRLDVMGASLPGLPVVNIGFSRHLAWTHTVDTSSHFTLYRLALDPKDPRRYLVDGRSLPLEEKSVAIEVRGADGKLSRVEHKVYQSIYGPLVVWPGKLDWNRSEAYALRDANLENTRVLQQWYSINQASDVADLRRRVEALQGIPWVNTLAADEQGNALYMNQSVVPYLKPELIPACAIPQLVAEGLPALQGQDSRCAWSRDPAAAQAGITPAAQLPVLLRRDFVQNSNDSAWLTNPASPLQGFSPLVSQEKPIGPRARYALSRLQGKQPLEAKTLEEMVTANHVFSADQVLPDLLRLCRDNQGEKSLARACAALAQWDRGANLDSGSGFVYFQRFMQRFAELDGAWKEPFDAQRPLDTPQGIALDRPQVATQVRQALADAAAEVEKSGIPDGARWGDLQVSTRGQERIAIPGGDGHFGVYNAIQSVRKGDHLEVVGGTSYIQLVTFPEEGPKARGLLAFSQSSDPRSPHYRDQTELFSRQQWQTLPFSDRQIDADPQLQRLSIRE

| Compound | activity change, negative = inhibition |
| --- | --- |
| O=C(COc1ccccc1)OCC(=O)c1ccc(S(=O)(=O)N2CCCCC2)cc1 | 7.39 unspecified (inactive) |
| Cc1ccc(O)c(NC(=S)NC(=O)/C=C/c2ccco2)c1 | 9.83 unspecified (inactive) |
| O=C(CCc1c[nH]c2ccccc12)N/N=C/c1ccc2c(c1)OCO2 | 13.2 unspecified (inactive) |
| O=C(CCCN1C(=O)/C(=C/c2ccccc2)SC1=S)Nc1ccccc1O | 3.81 unspecified (inactive) |
| CC(C)[N+]1=C2C=CC=CC=C2SC12C([N+](=O)[O-])=CC(=[N+]([O-])[O-])C=C2[N+](=O)[O-] (stereo not given) | 4.33 unspecified (inactive) |
| COc1ccc(Cl)c(NCCC(=O)O)c1 | -0.6 unspecified (inactive) |
| Clc1ccc2nc(-c3ccc4c(c3)OCO4)cn2c1 | -8.24 unspecified (inactive) |
| COc1ccc(S(=O)(=O)NCCc2ccccc2)c2cccnc12 | 15 unspecified (inactive) |
| CC1=C(C(=O)Nc2ccccc2)C(c2coc3ccccc3c2=O)C2=C(CCCC2=O)N1 (stereo not given) | 7.59 unspecified (inactive) |
| O=C(CN1C(=O)C2C3C=CC(C4CC34)C2C1=O)Oc1ccccc1 (stereo not given) | -8.57 unspecified (inactive) |
| Cc1cc(NC(=O)Nc2ccc(F)c(Cl)c2)no1 | 9.33 unspecified (inactive) |
| CC(C)(C)OC(=O)N(CCc1ccccc1)Cc1ccccc1OCc1cccc(NC(=O)C2CC2)c1 | 9.08 unspecified (inactive) |
| N#C/C(=C\c1ccc([N+](=O)[O-])cc1)c1ccccn1 | -1.17 unspecified (inactive) |
| Cc1cc(NCCCn2ccnc2)n2nc(-c3ccc(Cl)cc3)cc2n1 | 4.65 unspecified (inactive) |
| C=CCn1c(=O)/c(=C/c2ccc(C)o2)s/c1=C(/C#N)C(=O)c1ccccc1 | 8.18 unspecified (inactive) |
| Cc1ncc(CN2CCN(Cc3ccc(F)cc3)C(CCO)C2)s1 (stereo not given) | 10.5 unspecified (inactive) |
| CCCc1nnc(NC(=O)Cn2cnc3ccccc3c2=O)s1 | 1.15 unspecified (inactive) |
| Nc1nc(-c2ccc(Cl)cc2)nn1C(=O)c1ccco1 | 11.3 unspecified (inactive) |

| Compound | activity change, negative = inhibition |
| --- | --- |
| C(=C\c1nnc(-c2cccs2)o1)/c1ccccc1 | -18.1 unspecified (inactive) |
| NC(=O)c1ncn([C@@H]2O[C@H](CNCc3ccc(-c4cc(C(F)(F)F)ccc4Cl)o3)[C@@H](O)[C@H]2O)n1 | 10.7 unspecified (inactive) |
| CC1CCCCN1C(=O)CSc1nc2ccccc2[nH]1 (stereo not given) | 5.53 unspecified (inactive) |
| O=C(CCc1ccccc1)Nc1ccc2c(c1)OCO2 | -3.22 unspecified (inactive) |
| CCOC(=O)c1cc(-c2cccc([N+](=O)[O-])c2)on1 | -8.55 unspecified (inactive) |
| COc1ccccc1C1CCN(C(=O)C2CCCCC2)CC1 | -96.5 unspecified (inactive) |
| O=C1OC(Nc2ccc3c(c2)OCO3)c2ccccc21 (stereo not given) | -6.13 unspecified (inactive) |
| COc1ccc(OC)c(C(=O)c2oc3ccccc3c2NC(C)=O)c1 | -10.5 unspecified (inactive) |
| Cc1cccc2c(=O)cc(C)n(Cc3ccccc3)c12 | -1.24 unspecified (inactive) |
| CN(C)C(=O)Nc1ccccc1 | -5.76 unspecified (inactive) |
| Cn1c(=O)c2[nH]c(-c3ccccc3)c(O)c2n(C)c1=O | 9.01 unspecified (inactive) |
| CCOc1ccc(NC(=S)NCc2cccnc2)cc1 | 4.97 unspecified (inactive) |
| COC(=O)c1ccccc1NC(=O)CN1CCC(NC(=O)c2ccc(C)cc2)CC1 | 5.52 unspecified (inactive) |
| COc1ccc(NC(=O)C(c2cc3c(cc2[N+](=O)[O-])OCO3)N2CCN(C=O)CC2)cc1 (stereo not given) | 3.27 unspecified (inactive) |
| Cc1ccccc1-c1cc(C(=O)NCc2cccs2)nn1CC1CC(c2cccc([N+](=O)[O-])c2)=NO1 (stereo not given) | -2.87 unspecified (inactive) |
| Cc1onc(-c2ccccc2)c1C(=O)c1c[nH]c(C(=O)NCCCN2CCOCC2)c1 | 9.9 unspecified (inactive) |
| COc1ccc(-c2cc3cccc(OC)c3oc2=O)cc1 | -101 unspecified (inactive) |
